# M1 PAM parental: nonselective calcium activators in parental CHO-K1 cells, primary screen, counter-screen for M1 PAM project, cell-based, Fluo-8 calcium fluorescence, full deck, 1536-well; ATP EC20; 0% at ATP EC20, 100% at ATP max; activation, % at 3 µM; AID 602247, 2012; 360,000 compounds, 0.02% hits;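 active means activation above the run cutoff, the mean activation of all test compounds plus 3 SD, cut at about 40% in these data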;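 further: peak over basal fluorescence ratio in a 140 s read after ATP addition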
# M4 antag: human M4 muscarinic receptor antagonists, primary screen, CHO cells, Fluo-8 calcium fluorescence; Muscarinic acetylcholine receptor M4 (Homo sapiens), P08173; CHO-hM4 cells, ACh EC80; inhibition, % at 3 µM; 360,000 compounds, 0.73% hits; AID 624125, 2012;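 active means inhibition above its plate's cutoff, the mean inhibition of sample wells plus 3 SD, cut at about 27% in these data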;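 further: 0% = acetylcholine EC80 with DMSO and 100% = DMSO without agonist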
# Target sequence (P08173 whole entry, looked up): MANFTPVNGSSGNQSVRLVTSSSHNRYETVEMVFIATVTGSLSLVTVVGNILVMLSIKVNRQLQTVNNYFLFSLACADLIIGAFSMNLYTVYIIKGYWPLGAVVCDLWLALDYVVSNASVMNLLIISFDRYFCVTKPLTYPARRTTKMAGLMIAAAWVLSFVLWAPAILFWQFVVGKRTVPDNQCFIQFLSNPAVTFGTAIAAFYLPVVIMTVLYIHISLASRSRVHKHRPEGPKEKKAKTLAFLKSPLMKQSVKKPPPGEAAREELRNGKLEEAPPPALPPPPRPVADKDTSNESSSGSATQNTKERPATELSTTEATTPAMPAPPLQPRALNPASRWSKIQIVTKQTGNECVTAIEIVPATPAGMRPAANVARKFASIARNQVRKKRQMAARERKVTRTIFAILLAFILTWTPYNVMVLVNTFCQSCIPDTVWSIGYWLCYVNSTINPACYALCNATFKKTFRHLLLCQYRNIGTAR
# CHRM4 agonist: human M4 muscarinic receptor agonists, primary screen, CHO-K1 cells, Fluo-8 calcium fluorescence; Muscarinic acetylcholine receptor M4 (Homo sapiens), P08173; CHO-K1 hM4/Gqi5; vehicle 0%, full acetylcholine response 100%; activation, % at 3 µM; 360,000 compounds, 0.14% hits;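 active means activation above the run mean over all test wells plus 3 SD, cut at about 32% in these data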;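 further: peak over basal fluorescence ratio per well then scaled between controls; 0% = DMSO wells and 100% = acetylcholine at EC100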
# CHO-K1 Ca antag: counter-screen for M1 antagonists: effect in parental CHO-K1 cells | ATP-induced calcium, Fluo-8 fluorescence | inhibition, % at 3 µM | 360,000 compounds, 0.6% hits | AID 602250;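 active means inhibition above a per-plate cutoff, the plate's mean sample inhibition plus 3 SD, cut at about 24% in these data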;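 further: 0% = DMSO plus EC80 ATP and 100% = DMSO alone without ATP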
# M1 ag parental: counter-screen for M1 agonists: effect in parental CHO-K1 cells; Fluo-8 calcium fluorescence; scaled to maximal ATP response, vehicle zero; activation, % at 3 µM; 360,000 compounds, 0.48% hits; AID 602248, 2012; in the data active means activation above about 15%;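 further: untransfected CHO-K1 host cells lacking M1 receptor as counterscreen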
# CHRM4 PAM: human M4 muscarinic receptor positive allosteric modulators, primary screen, CHO-K1 cells, Fluo-8 calcium fluorescence; Muscarinic acetylcholine receptor M4 (Homo sapiens), P08173; CHO-K1 hM4/Gqi5, ACh EC20; 0% = ACh EC20, 100% = maximal ACh; activation, % at 3 µM; 360,000 compounds, 0.4% hits; AID 624126, 2012;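 active means activation above its plate's cutoff, the mean activation of sample wells plus 3 SD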
# An asterisk follows results filed as active; ! = a repeat was not active. Most compounds without a hit are left out; they make up all but 2% or so of the library.
SMILES,M1 PAM parental,M4 antag,CHRM4 agonist,CHO-K1 Ca antag,M1 ag parental,CHRM4 PAM
CN(C(=O)Nc1ccccc1)C1CCCc2ccccc21 (stereo not drawn),-18,-12,1,-18,16*,-6
O=C(c1ccc(Br)o1)N1CCN(C23CC4CC(CC(C4)C2)C3)CC1,-12,31*,2,13,0,-15
Cc1ccc(C)c(Nc2nn3c(=O)c4ccc(C(=O)NCc5cccnc5)cc4nc3s2)c1,5,31*,-1,-13,1,-6
CC(C)Cn1c(N)c(C(=O)COC(=O)CCc2nc3ccccc3c(=O)[nH]2)c(=O)n(C)c1=O,-2,4,13,-4,4,7
COc1ccccc1NC(=O)C(C)OC(=O)CCCOc1ccccc1 (stereo not drawn),-15,-23,4,-8,-1,9
O=C(c1cn(-c2ccccc2)nc1-c1ccc(F)cc1)N1CCCCC1,15,4,1,-3,17*,-2
Cc1ccc(NC(=O)c2cc([N+](=O)[O-])ccc2N2CCCC2)cc1,17,-1,9,1,17*,-2
CC12CCC(C(=O)NNC(=O)c3ccc(F)cc3)(OC1=O)C2(C)C (stereo not drawn),18,-2,1,-1,2,-1
Cc1cc(C)c2c(N)c(C(=O)c3ccccc3)sc2n1,14,33*,26,-8,3,56*
Cc1cc(F)ccc1S(=O)(=O)N(CC(=O)N1CCOCC1)CC(=O)N1CCOCC1,-1,-10,0,-11,1,25*
Cc1ccc2oc(NC(=O)N3CCOCC3)cc(=O)c2c1,-4,-2,4,31*,0,-9
COc1cccc(CNC(=O)CCNS(=O)(=O)c2ccc3[nH]c(=O)oc3c2)c1,-27,-4,0,4,0,16*
Cc1ccc2nc(C)cc(C(=O)NC3CCCCCC3)c2c1,-9,-19,2,-1,0,25*
COc1cc(C(=O)OCc2cccc(OC)c2OC)ccc1OCC(=O)N1CCOCC1,-2,-3,3,5,1,22*
CN(C)CCNc1cc(-c2ccncc2)nc2ccccc12,-1,-6,0,-10,0,12
CC(=O)Nc1ccc(Nc2ncnc3c2cnn3-c2ccccc2)cc1,4,28*,6,7,1,21
COC(=O)c1cccc(Cn2nc(C)c([N+](=O)[O-])c2C)c1,23,11,2,-11,2,-4
COCCn1c(SCC(=O)NCc2ccccc2)nnc1-c1ccco1,24,-17,0,-9,0,18*
Cn1nc(C(C)(C)C)cc1C(=O)N1CCCCC1c1cc(C(=O)Nc2ccccc2Cl)no1 (stereo not drawn),-10,-9,6,24*,1,-4
Cc1nc2ccc(NC(=S)NC(C)C)cc2nc1C,8,9,0,-3,0,-4
O=C(CCNS(=O)(=O)c1cccs1)NCc1ccccc1,12,-2,1,2,0,12
COCCCN(C(=O)CCOc1ccc(C(C)(C)C)cc1)c1c(N)n(Cc2ccccc2)c(=O)[nH]c1=O,17,-6,1,-8,1,6
CN1CCC(C2(O)c3ccccc3CSc3sccc32)CC1 (stereo not drawn),5,-1,1,4,1,-6
COc1cc(/C=C2\SC(=S)N(NC(=O)c3ccncc3)C2=O)ccc1O,12,1,6,-4,8,-17
CCOc1ccc(N(CC(=O)Nc2ccc(OC)cc2OC)S(=O)(=O)c2c(C)[nH]c(=O)[nH]c2=O)cc1,12,3,1,-10,0,4
SMILES,M1 PAM parental,M4 antag,CHRM4 agonist,CHO-K1 Ca antag,M1 ag parental,CHRM4 PAM
CCCCC(O)(CCN1CCOCC1)c1ccc(Cl)cc1 (stereo not drawn),10,68*,0,-10,0,-34
CC(=O)c1c(C)[nH]c(C(=O)CN(C)CC(=O)Nc2ccccc2Cl)c1C,9,-7,12,-7,6,0
O=C(CNC(=O)Cc1ccccc1)N=Nc1c(O)n(Cc2ccc3c(c2)OCO3)c2ccccc12,21,-18,1,-8,0,21*
Cc1cc(C)c(CSc2ncc(-c3ccc([N+](=O)[O-])cc3)[nH]2)c(C)c1,-1,36*,4,11,4,-13
CN1OC(COC(=O)c2ccccc2)CC1c1ccccc1 (stereo not drawn),3,-8,-1,4,0,11
CC(C)C[C@H](N)c1nnc(S(=O)(=O)Cc2ccc(F)cc2)o1,-6,28*,1,19,0,-2
CC(CC(=O)Nc1ccc(Cl)c(S(=O)(=O)N2CCOCC2)c1)c1ccccc1 (stereo not drawn),-15,3,31,5,15*,-9
N#Cc1c(Cc2cccc3ccccc23)nn(CCO)c1N,23,3,1,-12,1,25*
CCCc1n[nH]c2c1/C(=N/O)CC(c1ccccc1)C2 (stereo not drawn),20,-5,3,-12,1,-1
CN1CCc2cccc3c2[C@H]1Cc1ccc(O)c(O)c1-3,5,81*!,3,4,0,-19
Cc1nc2ccc(NS(=O)(=O)c3ccccc3F)cc2s1,-15,10,9,-2,8,-4
O=C(/C=C/c1ccccc1)N/C(=C/c1ccccc1)C(=O)Nc1cccc(C(=O)O)c1,29,-1,1,-10,2,4
COc1cc(N/C(=N/S(=O)(=O)c2ccccc2)c2ccccc2)ncn1,-6,5,1,25*,0,-2
NNC(=O)[C@@H]1C[C@@H]1c1ccccc1,3,-3,0,10,1,-5
COCc1cc(C)nc(SCC(=O)Nc2cccc3cccnc23)c1C#N,-15,-3,1,25*,0,-1
C/C(=N\NC(=O)c1cc2c(s1)CCC(C)C2)c1ccncc1 (stereo not drawn),-7,-5,0,11,0,4
CCc1ccc(CCC(=O)Nc2sc3c(c2C#N)CCCC3)o1,15,-10,-2,-6,0,0
O=[N+]([O-])c1ccc(-c2cnc(SCc3ccccc3Cl)[nH]2)cc1,19,0,6,-8,3,-12
C=CCC[C@@H](CCCCC)OC(=O)/C=C/[C@@H](O)[C@H](O)C[C@@H](O)CC=C,14,-4,1,-15,2,12

# Screening data: PubChem BioAssay, The Scripps Research Institute Molecular Screening Center
